# Screening results from PubChem.
# Shown are actives, neighbours in structure and some others; about 5.7% of the full set was active somewhere.
# Giardia kill = Small Molecules that selectively kill Giardia lamblia: qHTS; 340,000 compounds, 0.15% hits; Giardia lamblia trophozoite viability; activity change, % at 7.66 µM, hits read low; in the data active means activity change below about -80%; inconclusive means between about -30% and that limit;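 further: parasites exposed to compound for two days anaerobically before the ATP read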
#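 Luminescence from cellular ATP indicates surviving trophozoites (100 cells/well) following 48 hrs anaerobic compound treatment at 37 deg C; signal develops 15-30 min at room temperature.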
# KB-V1 cytotox = qHTS assay for MDR1-selective chemotherapeutics: Primary screen using the drug-selected MDR subline cells KB-V1; Potency, µM (titrated, usually from 46.1 µM), hits mostly cytotoxic; 400,000 compounds, 3.4% hits; KB-V1 MDR cells viability, CellTiter-Glo, 72 h; further: potency means the concentration at half of the fitted maximal effect; nearly all actives have a fitted effect of over 60% in size
#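 Compound-treated KB-V1 multidrug-resistant cells, 72 h, 37 degrees C; viability by CellTiter-Glo. Fitted qHTS curves give the values.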
# PI4K2A block = qHTS for small molecular inhibitors of PI4K2A. Phosphatidylinositol 4-kinase type 2-alpha (Homo sapiens), Q9BTU6. purified PI4K2A, ADP-Glo luminescence, 1 h; active compounds read low. activity change, negative = inhibition, % at 76.9 µM. 420,000 compounds, 0.13% hits. AID 1346378, 2018; in the data active means activity change below about -50%; inconclusive means mostly about -30% to -49%;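 further: -100% = wells without enzyme as full effect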
# Target sequence (Q9BTU6 whole entry, looked up): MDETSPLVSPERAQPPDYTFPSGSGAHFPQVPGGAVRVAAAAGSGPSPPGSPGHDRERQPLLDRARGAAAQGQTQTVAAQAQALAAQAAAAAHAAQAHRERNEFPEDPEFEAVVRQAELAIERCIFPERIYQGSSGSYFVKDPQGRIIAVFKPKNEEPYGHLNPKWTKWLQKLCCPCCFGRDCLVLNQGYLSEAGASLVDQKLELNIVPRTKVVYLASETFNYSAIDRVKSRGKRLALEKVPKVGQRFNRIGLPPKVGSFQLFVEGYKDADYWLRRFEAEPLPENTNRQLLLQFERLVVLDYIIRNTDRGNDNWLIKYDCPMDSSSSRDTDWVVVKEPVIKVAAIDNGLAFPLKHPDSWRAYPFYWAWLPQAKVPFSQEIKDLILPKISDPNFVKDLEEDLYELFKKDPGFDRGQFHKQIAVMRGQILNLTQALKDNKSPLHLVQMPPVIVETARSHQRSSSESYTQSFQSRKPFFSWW
#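 PI4K2A activity was measured by ADP-Glo luminescence: enzyme (4 ug/mL stock) and phosphatidylinositol (1.2 mM stock) in Tris pH 7.5/MgCl2/EGTA/Triton X-100 buffer were reacted with ATP (300 microM stock) for one hour at ambient temperature.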
# A549 viability = Nrf2 qHTS screen for inhibitors: counterscreen for cytotoxicity; A549 ARE-Fluc cells, CellTiter-Fluor viability, 18-24 h; Potency, µM (titrated, usually from 46 µM), without a hit: at the top dose activity change, negative = cytotoxicity, usual class: inhibitors; 390,000 compounds, 0.16% hits; further: potency means the concentration at half of the fitted maximal effect
#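 A549 ARE-Fluc cells in 5% FBS OPTI-MEM, 5000 cells/well, rested 2 h then exposed to compounds in concentration-response for 18-24 h at 37 °C. Viability by CellTiter-Fluor fluorescence (Ex 405/Em 525) after 30 min; luciferase luminescence (BugLite, 15 min, RT) read afterwards.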
# Nrf2 block = Nrf2 qHTS screen for inhibitors | A549 ARE-Fluc reporter, luciferase luminescence, 18-24 h | Potency, µM (doses to about 46 µM), inactives show at the top dose activity change, negative = inhibition, hits mostly inhibitors | 360,000 compounds, 2.1% hits | AID 504444, 2011; further: potency means the concentration at half of the fitted maximal effect; nearly all actives have a fitted effect of over 60% in size
#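 Concentration-response testing used A549 ARE_Fluc cells at 5000 cells/well. Following an 18-24 h compound incubation, viability was read by fluorescence (Ex 405/Em 525) and luciferase output by luminescence.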
# KB-3-1 cytotox = qHTS assay for MDR1-selective chemotherapeutics: Primary screen using the parental adenocarcinoma cell KB-3-1. Potency, µM (doses to about 46.1 µM), hits mostly cytotoxic. 400,000 compounds, 1.4% hits. AID 1347075, 2019. KB-3-1 viability, CellTiter-Glo ATP luminescence, 72 h; further: potency means the concentration at half of the fitted maximal effect; nearly all actives have a fitted effect of over 60% in size
#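 Screening of KB-3-1 cells (DMEM, 10% FBS, phenol-red free) ran from lowest to highest compound concentration; after 72 h at 37 °C viability was read luminescently and curves fitted.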
# Numbers without * were called inactive; i = inactive; u = inconclusive; x = no result given; ! = a repeat was not active. Unless noted, the call rests on the fitted dose curve; in most records, active means well fitted curve in the direction sought with a large enough effect; inconclusive means small, poorly fitted or top-dose-only effect, or another doubt; inactive means no such curve, though single readings can be large; an effect the other way counts as inactive or inconclusive. Unless noted, on the % scale 0 is the no-effect control and ±100 the full control effect.
SMILES,Giardia kill,KB-V1 cytotox,PI4K2A block,A549 viability,Nrf2 block,KB-3-1 cytotox
COC(=O)c1cccc(NC(=O)c2cc3sccc3n2C)c1,6,9.2µM*,9,8%,u,i
CC(=O)CSc1nnc2[nH]c(=O)cc(N)n12,x,u,1,1%,x,i
CC(=O)c1ccc(-c2ccc(-c3cc(=O)oc4c(C(C)C)ccc(C)c34)cc2)cc1,-1,i,0,0%,23µM*,i
O=C(OCc1cn(Cc2cccc(Cl)c2)nn1)N1CCCC1,x,x,-1,x,x,x
CCOC(=O)c1c(S(=O)(=O)NCC(=O)Nc2cccc(SC)c2)c(C)n(C)c1C,x,i,0,1%,x,i
CCN(CC)CCC(c1cc(OC)c(OC)c(OC)c1)c1c(OC)cc(OC)c2ccc(=O)oc12 (stereo not drawn),u,i,-20,15µM*!,10%,i
O=C(CN1C(=O)NC2(CCCCCC2)C1=O)N1CCC(Cc2ccccc2)CC1,-10,18µM*,-1,9%,-30%,u
Cn1nc(C(F)(F)F)c(/C=N/OC(=O)c2ccccc2)c1SCc1ccccc1Cl,4,12µM*,2,x,u,u
CCOC(=O)C1CCN(C(=O)Cn2cccc2C(=O)c2ccccc2)CC1,18,21µM*,2,4%,-26%,i
Cc1nc(N2CCCCCC2)c2ccccc2n1,0,u,-1,-10%,18µM*,u
CCOC(=O)C1CCCN(C(=O)c2ccc3c(c2)sc2nc(-c4ccc(C)cc4C)cn23)C1 (stereo not drawn),x,i,2,-2%,6%,i
COc1cccc(C(=O)NCCS(=O)(=O)N2CCCCCC2)c1,10,12µM*,-1,-5%,3%,i
CN(C)c1cc[n+](CC(=O)Nc2ccc(Cl)cc2)cc1,4,i,4,2%,6.5µM*,3.7µM*
Cc1nnc(SCC(=O)N/N=C/c2cn(-c3ccccc3)nc2-c2ccccc2)n1-c1ccccc1,-4,u,-2,-29%,16µM*,i
Cc1cnc([N+](=O)[O-])n1CCOC(=O)NC(=O)c1ccc(C(F)(F)F)cc1,-91*,i,-3,0%,5%,i
Cc1ccc(F)c(C2C3C=CCCC3(C)C(=O)N2Cc2ccccc2)c1 (stereo not drawn),-8,x,x,u,u,x
Cc1cc(C)nc(N2CCC(C(=O)NCc3cccs3)CC2)n1,-11,13µM*,11,-1%,11%,i
COC(=O)c1cc(C(=O)N2CCOCC2)cc([N+](=O)[O-])c1,0,i,-5,0%,-7%,i
Cn1nnnc1Sc1ncnc2scc(-c3ccc4c(=O)ccoc4c3)c12,x,x,x,u,16µM*,x
CN(CC(=O)Nc1ccc(Cl)cc1)C(=O)c1cccc(S(=O)(=O)N2CCN(Cc3ccccc3)CC2)c1,-12,u,-9,u,13µM*,16µM*
COC(=O)CN1CCN(C(=O)c2csc(-c3ccccc3)n2)CC1,x,x,1,x,x,x
CCCN1CNc2c(c(=O)[nH]c(=S)n2CCc2ccc(Cl)cc2Cl)C1,-12,x,x,15%,4%,x
CC(Cn1cnc2ccccc21)C(=O)O (stereo not drawn),-15,i,1,-1%,-9%,i
COc1ccc(-c2nc(C#N)c(N3CCCCCC3)o2)cc1OC,11,8.2µM*,-8,-4%,u,i
CC(C)(C)OC(=O)CC(=O)NNC(=O)c1nc2ccccc2[nH]1,x,x,x,-8%,-1%,x
SMILES,Giardia kill,KB-V1 cytotox,PI4K2A block,A549 viability,Nrf2 block,KB-3-1 cytotox
COC(=O)c1c(C)[nH]c(C(=O)C(C)OC(=O)C2CC2C)c1C (stereo not drawn),-27,i,-1,0%,-7%,i
Cc1cc(NC(=O)c2ccc(NC(=O)c3cccs3)cc2)no1,8,15µM*,-3,4%,6%,i
Cc1cccc(S(=O)(=O)N2CCN(S(=O)(=O)c3ccc4c(c3)OCCO4)CC2)c1,x,x,x,12%,4%,x
Cc1cccn2c(=O)c(C(=O)NC(C)c3ccccc3)c(O)nc12 (stereo not drawn),x,u,2,u,6.5µM*,i
O=C(Nc1nc(-c2ccccc2)c(C(=O)c2ccccc2)s1)c1ccc(S(=O)(=O)N2CCCCC2)cc1,-5,u,-3,-19%,15µM*,u
CCN(CC)S(=O)(=O)c1ccc(Cl)c(NC(=O)COC(=O)c2cccn2C)c1,-15,15µM*,-2,-25%,u,i
Cc1cc(C)c2oc(-c3cccc(NC(=O)COc4ccc(Cl)cc4C)c3C)nc2c1,x,i,x,x,x,u
Cc1cccc(NC(=S)N(CCCN2CCOCC2)Cc2cn(C)c3ccccc23)c1,14,i,4,-7%,-10%,u
O=C1c2ccccc2S(=O)(=O)c2cc(C(=O)N(c3ccccn3)c3ccccn3)ccc21,23,15µM*,-4,1%,-5%,i
CCNC(=S)N/N=C/c1cccc(OCc2c(F)cccc2Cl)c1,-8,21µM*,1,1%,u,u
Cc1ccc(-c2nnc(SCC(=O)Nc3ccc(OCc4ccccc4)cc3)n2-c2ccc(Cl)cc2)cc1,x,x,-6,x,x,x
C[C@H]1C2CC(OC(=O)Nc3cccc(Cl)c3)C(C2)[C@H]2CCCCN21 (stereo partly drawn),x,x,0,x,x,x
Cc1nc([N+](=O)[O-])c(NCCO)n1Cc1ccccc1,3,i,-1,-24%,-2%,i
